Experimental data reported in PubChem BioAssay (NCI).
About 83,000 compounds went through this panel and 20% of them were active in at least one assay; those are over-represented in the sample as a whole.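 96-well plates, one dose, 48 hours. Percent growth reported; active if below 10.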 Active and inactive are the calls of the source.

Experiments:
Assay in all cases: NCI-60 one-dose screen, 48 h (100 = growth as untreated, 0 = no growth, -100 = all killed)
Details in all cases: 10 µM unless noted
[1] = system: NCI-H23 lung
[2] = system: NCI-H226 lung
[3] = system: NCI-H322M lung
[4] = system: HOP-62 NSCLC
[5] = system: NCI-H460 lung
[6] = system: HOP-92 NSCLC
[7] = system: NCI-H522 lung
[8] = system: A549/ATCC NSCLC
[9] = system: 786-0 renal
[10] = system: COLO 205 colon

Measured: growth

Brc1ccc2[nH]cc(-c3nn4cc(-c5nccs5)nc4s3)c2c1
inactive: [1] 31.2% | [2] 50.5% | [3] 51.5% | [4] 12.8% | [7] 67.6% | [10] 11%
active: [5] -45.3% | [6] -28.1% | [8] 4.76% | [9] -74.5%

CC(C)(C)OC(=O)NCc1ccc(CNc2c([N+](=O)[O-])cnc3ccccc23)cc1
inactive: [1] 46.2% | [2] 55.2% | [3] 91.6% | [4] 58.5% | [5] 70.1% | [6] 32.1% | [7] 62.4% | [8] 72.2% | [9] 73.8% | [10] 80.1%

O=S(=O)(NCCCNc1nccc(-c2[nH]c(-c3ccccc3)nc2-c2ccc(F)c(O)c2)n1)c1ccc(C(F)(F)F)cc1
inactive: [1] 70.7% | [2] 48.5% | [3] 95.4% | [4] 62.3% | [5] 16.3% | [6] 71.6% | [7] 18.8% | [8] 41.7% | [9] 48% | [10] 88.3%

C#C[C@]1(O)CC[C@H]2[C@@H]3CC=C4c5sc(N6CCN(C)CC6)nc5CC[C@]4(C)[C@H]3CC[C@@]21C
inactive: [1] 57% | [2] 86.8% | [3] 77.4% | [4] 54.8% | [5] 49.2% | [6] 82.7% | [7] 28.1% | [8] 54.7% | [10] 66.5%
active: [9] -39.2%

C#C[C@]1(O)CC[C@H]2[C@@H]3CC=C4c5sc(Nc6cccc(F)c6)nc5CC[C@]4(C)[C@H]3CC[C@@]21C
inactive: [1] 27.8% | [2] 43.6% | [3] 53.7% | [4] 33.4% | [5] 24.3% | [6] 61.3% | [7] 31.7% | [8] 32.6%
active: [9] 2.62% | [10] -9.5%

C/C(=C(\c1ccc(O)cc1)c1ccc(OCCN2CCCCCC2)cc1)c1ccc(Cl)cc1
active: [1] -80.3% | [2] -64.1% | [3] -18.9% | [4] -82.5% | [5] -55.9% | [6] -86.8% | [7] -86.9% | [8] -72.4% | [9] -77.4% | [10] -63.4%

CCNC(=O)Oc1ccc(/C(=C(/C)c2ccc(Cl)cc2)c2ccc(OCCN3CCCCCC3)cc2)cc1
inactive: [1] 22.1% | [2] 80.9% | [3] 75.9% | [6] 60% | [7] 82.4% | [8] 43.9% | [9] 22.5%
active: [4] -19.9% | [5] -62.3% | [10] -74.5%

Cc1cc2nc3c4cc(C#N)ccc4n(CCN(C)C)c3nc2cc1C
active: [1] -35% | [2] -21.5% | [3] -0.486% | [4] 4.29% | [5] -42.3% | [6] -19.1% | [7] -52.1% | [8] -67.2% | [9] 6.69% | [10] -82.7%

O=C(/C=C/Nc1ccc(S(=O)(=O)Nc2ncccn2)cc1)c1ccc(N=Cc2c(O)[nH]c3ccccc23)cc1
inactive: [1] 96.5% | [2] 107% | [3] 114% | [4] 108% | [5] 105% | [6] 93.6% | [7] 98.7% | [8] 102% | [9] 96.2% | [10] 117%

CC[C@]12C=CCN3CC[C@]4(C(=C(C(=O)OC)C1)Nc1cc5c(cc14)[C@@H]1[C@H](O5)[C@@H](O)[C@@]4(CC)CC(C(=O)OC)=C5Nc6cc(O)ccc6[C@@]56CCN1C46)C32 (stereo not given in full)
active: [1] -40.9% | [2] -1.32% | [3] 0.163% | [7] -22.8% | [9] 6.94% | [10] -48%
inactive: [4] 16.6% | [5] 10.3% | [6] 35.5% | [8] 20.2%

CNc1sc(S(=O)(=O)NC)nc1S(=O)(=O)c1ccc(C)cc1
inactive: [1] 102% | [2] 92.5% | [3] 96.4% | [4] 99.4% | [5] 109% | [6] 84.9% | [7] 94.5% | [8] 98.8% | [9] 99.4% | [10] 112%

Cc1ccc(C(=O)Nc2ccc(CNCCN3CCOCC3)c(C(F)(F)F)c2)cc1C#Cc1cnc2cccnn12
inactive: [1] 21.5% | [2] 20.5% | [3] 47.9% | [4] 15.4% | [5] 18.9% | [8] 19.2% | [9] 14.2%
active: [6] -11.9% | [7] 4.82% | [10] -18.8%

CS(=O)(=O)c1ccc(/C(=N/N=C(N)N)c2ccc(F)cc2)cc1
inactive: [1] 88.3% | [2] 91% | [3] 119% | [4] 95.7% | [5] 92.7% | [6] 94.4% | [7] 81.2% | [8] 80.8% | [9] 76.9% | [10] 88%

N#C/C(=C\c1ccc(-c2ccc(Cl)c(Cl)c2)o1)C(=O)Nc1ncc(Cc2ccc(Cl)cc2)s1
active: [5] -42.4%
inactive: [1] 38.2% | [2] 73.6% | [3] 33% | [4] 72.1% | [6] 81.5% | [7] 47.1% | [8] 11.6% | [9] 11.4% | [10] 55.8%

C=CCSC1=NC2C(N(CC)C(=O)N2CC)N1/N=C/C=C/c1ccccc1OC (stereo not given)
inactive: [1] 84% | [2] 78.3% | [3] 102% | [4] 80.7% | [5] 84.3% | [6] 68.4% | [7] 57.2% | [8] 69.8% | [9] 98.5% | [10] 83.1%

Cn1cc(-c2cc3ncnc(Nc4ccc(NC(=O)Nc5cc(C(C)(C)C)on5)cc4)c3s2)cn1
inactive: [1] 29.4% | [2] 30.7% | [3] 57.4% | [4] 62.7% | [5] 42.6% | [6] 22.5% | [7] 32.5% | [8] 31.6% | [10] 12.9%
active: [9] 3.44%

C/C(=N\NC(=O)/C=C/CC(=O)O)c1nnn(-c2ccc([N+](=O)[O-])cc2)c1C
inactive: [1] 97.8% | [2] 96.9% | [3] 99.1% | [4] 104% | [5] 111% | [6] 74.3% | [7] 98.6% | [8] 102% | [9] 101% | [10] 108%

C#Cc1nc(C(=O)NCCCCCCC(=O)NO)cs1
inactive: [2] 39.1% | [3] 29.4% | [4] 16.9% | [5] 16% | [8] 10.2%
active: [1] -74.6% | [6] -74.6% | [7] -58.5% | [9] -83.4% | [10] -61.7%

CN1CCN(c2ccc(Nc3nc(NCCNS(=O)(=O)c4ccc(Cl)cc4)c4sccc4n3)cc2)CC1
inactive: [1] 96% | [2] 105% | [3] 99.4% | [4] 104% | [5] 98.8% | [6] 49.4% | [7] 106% | [8] 92.7% | [9] 75.8% | [10] 99.7%

N#Cc1c(-c2cccs2)c(C#N)c(=O)n(Cc2nc3ccccc3[nH]2)c1N
inactive: [1] 90.7% | [2] 87% | [3] 98.5% | [4] 93.3% | [5] 101% | [6] 95.2% | [7] 95.1% | [8] 103% | [9] 103% | [10] 111%

CN1CCN(Cc2ccc(NC(=O)c3cncc(C#Cc4cnc(N)nc4)c3)cc2C(F)(F)F)CC1
inactive: [1] 26.5% | [2] 12.8% | [3] 34.3% | [4] 19.3% | [5] 12.9% | [7] 36.5% | [8] 38% | [9] 40% | [10] 13.2%
active: [6] -28.8%

CCc1cc2c(cc1Cl)nc1c(=O)[nH]c(=O)nc-1n2CCOCC(C)C
inactive: [1] 67.7% | [2] 39.4% | [3] 54.9% | [4] 100% | [5] 49.3% | [6] 126% | [7] 55.6% | [8] 67.1% | [9] 70.3% | [10] 21.3%

N#C/C(=C\c1ccc(-c2ccc(Cl)cc2)o1)C(=O)Nc1ncc(Cc2ccc(Br)cc2)s1
active: [1] -30.6% | [4] 5.97% | [5] -78.1% | [6] 8.49% | [7] 4.79% | [8] -53%
inactive: [2] 40.3% | [3] 19.1% | [9] 23.4% | [10] 41.1%

COc1cc(/C=C2/C(=O)Nc3ccc(Cl)cc32)ccc1OCc1ccc(Cl)cc1
inactive: [1] 81.2% | [2] 95.7% | [3] 89.3% | [4] 92.1% | [5] 70.5% | [6] 88.3% | [7] 87.9% | [8] 84.9% | [9] 100% | [10] 93.4%

O=C(CSc1nnc(-c2ccc(Cl)cc2)n1-c1ccccc1)Nc1ccc(Cl)cc1
active: [6] -5.1% | [9] -50.2%
inactive: [1] 29.1% | [2] 16% | [3] 41.2% | [4] 82.8% | [5] 19.4% | [7] 39.5% | [8] 21.5% | [10] 90.2%

Brc1cc(-c2cc(-c3ccc4c(c3)OC=CO4)[nH]n2)cs1
inactive: [1] 79.3% | [2] 92% | [3] 91.4% | [4] 84.7% | [5] 97.8% | [6] 101% | [7] 81.3% | [8] 93.9% | [9] 106% | [10] 98.5%
